Measurements as given in PubChem BioAssay (NCI).
Where “and” joins values, the source holds several entries; their conditions need not be identical. Identical values can stand only once. About 79,000 compounds went through this panel and 15% of them were active in at least one assay; those are over-represented in the sample as a whole. A number with no mark means an inactive call. Calls of active or inactive are those of the source. Cut-off read from the data, not from the text of the source: active = growth inhibition above about 70%; inactive = the rest.

assay: NCI Yeast Anticancer Drug Screen. Data for the mec2-1 strain (AID 157); details: S. cerevisiae mec2-1 strain, at 5.0 µM (retest, dose inferred, filed as 0.5), hits give high values
Description: Growth inhibition of yeast strains with defined genetic alterations is measured as a screen for potential anti-cancer activity. Selected strains with alterations in DNA damage repair or cell cycle control were exposed to compounds and growth inhibition was measured relative to vehicle treated controls. The strain used in this assay is mec2-1

| SMILES | growth inhibition |
| --- | --- |
| CC[C@@H](C)[C@@H]1NC(=O)C(NC(=O)C(CC(C)C)N(C)C(=O)C2CCCN2C(=O)C(C)O)C(C)OC(=O)C(Cc2ccc(OC)cc2)N(C)C(=O)C2CCCN2C(=O)C(CC(C)C)NC(=O)C(C)C(=O)C(C(C)C)OC(=O)C[C@H]1O (stereo partly specified) | 73% (active) |
| O=C(CBr)OC1CCCCC1 | 41% |
| CC(C)CCC(=O)OC1CCC2(C)C(=CCC3C2CCC2(C)C(O)CCC32)C1 (stereo unspecified) | -2% |
| OC(c1ccccc1)(c1ccccc1)c1ccccn1 | -14% |
| CC1CCN(CCC(=O)CC(c2ccccc2)c2c(O)c3ccccc3oc2=O)CC1 (stereo unspecified) | 10% |
| COc1cc(C(CC(=O)N(CCCl)CCCl)c2ccc3c(c2)OCO3)cc(OC)c1OC (stereo unspecified) | 0% |
| CCCCCN1C(=O)C2C(C1=O)C1(Cl)C(Cl)=C(Cl)C2(Cl)C1(Cl)Cl (stereo unspecified) | 35% |
| O=[As](O)(O)CCc1ccccc1 | -50% |
| O=[C-]c1ccccc1[C-]=O.[Pd+2].c1ccc([PH+](c2ccccc2)c2ccccc2)cc1.c1ccc([PH+](c2ccccc2)c2ccccc2)cc1 | 7% |

same assay, conditions: S. cerevisiae mec2-1 strain, at 50.0 µM (retest, dose inferred, filed as 5.0), hits give high values

| SMILES | growth inhibition |
| --- | --- |
| CC[C@@H](C)[C@@H]1NC(=O)C(NC(=O)C(CC(C)C)N(C)C(=O)C2CCCN2C(=O)C(C)O)C(C)OC(=O)C(Cc2ccc(OC)cc2)N(C)C(=O)C2CCCN2C(=O)C(CC(C)C)NC(=O)C(C)C(=O)C(C(C)C)OC(=O)C[C@H]1O (stereo partly specified) | 99% (active) |
| O=C(CBr)OC1CCCCC1 | 98% (active) |
| CC(C)CCC(=O)OC1CCC2(C)C(=CCC3C2CCC2(C)C(O)CCC32)C1 (stereo unspecified) | 5% |
| OC(c1ccccc1)(c1ccccc1)c1ccccn1 | 2% |
| CC1CCN(CCC(=O)CC(c2ccccc2)c2c(O)c3ccccc3oc2=O)CC1 (stereo unspecified) | 10% |
| COc1cc(C(CC(=O)N(CCCl)CCCl)c2ccc3c(c2)OCO3)cc(OC)c1OC (stereo unspecified) | -2% |
| CCCCCN1C(=O)C2C(C1=O)C1(Cl)C(Cl)=C(Cl)C2(Cl)C1(Cl)Cl (stereo unspecified) | 97% (active) |
| O=[As](O)(O)CCc1ccccc1 | -54% |
| O=[C-]c1ccccc1[C-]=O.[Pd+2].c1ccc([PH+](c2ccccc2)c2ccccc2)cc1.c1ccc([PH+](c2ccccc2)c2ccccc2)cc1 | 54% |

same assay, conditions: S. cerevisiae mec2-1 strain, at 50.0 µM, hits give high values

| SMILES | growth inhibition |
| --- | --- |
| [Cl][Tl] | 5.2% |
| CC1(C)Cc2cccc(C=C(C#N)C#N)c2O1 | 20.6% |
| CC[C@@H](C)[C@@H]1NC(=O)C(NC(=O)C(CC(C)C)N(C)C(=O)C2CCCN2C(=O)C(C)O)C(C)OC(=O)C(Cc2ccc(OC)cc2)N(C)C(=O)C2CCCN2C(=O)C(CC(C)C)NC(=O)C(C)C(=O)C(C(C)C)OC(=O)C[C@H]1O (stereo partly specified) | 83.5% (active) |
| CCC(C)C1(CCc2ccccc2)C(=O)NC(=O)NC1=O (stereo unspecified) | -14.7% |
| O=C(CBr)OC1CCCCC1 | 69.4% |
| CC(C)CCC(=O)OC1CCC2(C)C(=CCC3C2CCC2(C)C(O)CCC32)C1 (stereo unspecified) | -1.95% |
| NC(=O)C1(Cl)CCCCC1 | -22.8% |
| CCNC(=S)S | -8.4% |
| OC(c1ccccc1)(c1ccccc1)c1ccccn1 | 53.4% |
| CC1CCN(CCC(=O)CC(c2ccccc2)c2c(O)c3ccccc3oc2=O)CC1 (stereo unspecified) | 83.8% (active) |
| COc1cc(C(CC(=O)N(CCCl)CCCl)c2ccc3c(c2)OCO3)cc(OC)c1OC (stereo unspecified) | 10.1% |
| CC(C(=O)O)C(Br)C(=O)O (stereo unspecified) | -8.7% |
| Cn1cnc([N+](=O)[O-])c1C(=O)O | 25.1% |
| CCCCCN1C(=O)C2C(C1=O)C1(Cl)C(Cl)=C(Cl)C2(Cl)C1(Cl)Cl (stereo unspecified) | 96.4% (active) |
| CCC1(O)C(=O)OCc2c1cc1n(c2=O)Cc2cc3ccc(C=O)cc3nc2-1 (stereo unspecified) | 19% |
| CCCC1(c2ccccc2)C(=O)NCNC1=O | -30.4% |
| O=[As](O)(O)CCc1ccccc1 | 3.75% |
| CCOC(=O)C1(C#N)C(C#N)(C#N)C12CCCCC2 (stereo unspecified) (tested in a mixture with another compound) | 10.1% |
| CN1CC(C(=O)NO)C=C2c3cccc4[nH]cc(c34)CC21 (stereo unspecified) | 42.5% |
| O=[N+]([O-])c1ccc(/C=N\NP(Br)(c2ccccc2)(c2ccccc2)c2ccccc2)cc1 | 0.3% |
| O=CC(O)C(O)C(O)C(O)COP(=O)(O)Cc1ccccc1 (stereo unspecified) | -12.2% and -25.2% |
| CCCCSP(=S)(SCCCC)SCCCC | 15.1% |
| O=[C-]c1ccccc1[C-]=O.[Pd+2].c1ccc([PH+](c2ccccc2)c2ccccc2)cc1.c1ccc([PH+](c2ccccc2)c2ccccc2)cc1 | 35% |
